The record followed here is PubChem BioAssay.

The nature of the test: differential killing of epithelial or mesenchymal cells, primary screen, imaging, PC-3E GFP, TEM4-18 mCherry, co-culture (AID 1345086).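 For all read-outs here: cells exposed to compound for 72 h before imaging.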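 For red/green cell ratio (normalised): normalised mesenchymal count divided by normalised epithelial count so high means epithelial killing.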 As to conditions: imaging cell counts, at 1 µM; for red/green cell ratio (normalised): actives lie on both sides, counts scaled to control wells, 1 = unselective.
The mark [1] stands for this setting: measured here: epithelial PC-3E GFP cell survival.
[2] abbreviates: measured here: mesenchymal TEM4-18 mCherry cell survival.

The source made the active and inactive calls.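 Rule for the calls: active = compounds killing one labelled cell type while sparing the other, by normalised counts and ratio limits, not self-fluorescent; inactive = the rest.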

For the compound `COC1=CC(=O)C(C)=C(C[C@@H](C)O)C1=O`, the red/green cell ratio (normalised) is 1.12 (inactive). In addition, the normalised cell number under setting [1] stood at 0.99. Also, under setting [2], the normalised cell number stood at 1.11.

`C[C@H](Cc1cc(O)cc(O)c1C(=O)O[C@H](C)CC(=O)O[C@H](C)Cc1cc(O)cc(O)c1C(=O)O[C@H](C)CC1Cc2cc(O)cc(O)c2C(=O)O1)OC(=O)C[C@@H](C)O` (stereo not given in full): the red/green cell ratio (normalised) was 0.98 (inactive). The normalised cell number under setting [1] was 0.85. The same compound gave a normalised cell number under setting [2] of 0.83.

Turning to `C=C1OC(=O)C23C1OC(CC(O)C2O)C3C` (stereo not given), the red/green cell ratio (normalised) is 0.9 (inactive). The compound also had a normalised cell number under setting [1] of 1.26. This compound also registered a normalised cell number under setting [2] of 1.14.

`O=C1CC[C@]23/C=C/C(=O)NCCCCNCCCNC(=O)/C=C/c4ccc(c2c4)O[C@@H]3C1`: the red/green cell ratio (normalised) is 0.81 (inactive). Under setting [1], this compound gave a normalised cell number of 1.1. This compound also had a normalised cell number under setting [2] of 0.89.

Take `CC1(C)C[C@]2(C)CC(=O)O[C@H]3OC(=O)[C@@H]4CC[C@@H]1[C@]342`: the red/green cell ratio (normalised) is 0.92 (inactive). The same compound displayed a normalised cell number under setting [1] of 1.05. Besides, the normalised cell number under setting [2] was 0.96.

For the compound `COC1=CC(=O)OC1(O)C(C)C` (stereo not given), the red/green cell ratio (normalised) was 1.07 (inactive). Under setting [1], this compound registered a normalised cell number of 0.83. The compound further registered a normalised cell number under setting [2] of 0.89.

In the case of `C#C[C@H](O)COc1ccc(C(=O)O)cc1`, the red/green cell ratio (normalised) was 1.18 (inactive). Further, under setting [1], the normalised cell number turned out to be 0.57. This compound displayed a normalised cell number under setting [2] of 0.68.

Regarding `C=C1C[C@]23C[C@@]1(O)CC[C@H]2[C@@]12C=C[C@H](O)[C@](C)(C(=O)O1)[C@H]2[C@@H]3C(=O)O`, the red/green cell ratio (normalised) was 1.1 (inactive). The compound also displayed a normalised cell number under setting [1] of 0.93. Under setting [2], this compound gave a normalised cell number of 1.02.

On to `CCCC1=CC(=O)[C@H](O)[C@H]1O`, for which the red/green cell ratio (normalised) was 1.01 (inactive). This compound also had a normalised cell number under setting [1] of 1.02. For the same compound, the normalised cell number under setting [2] worked out at 1.02.

In the case of `CN(C(=O)c1ccccc1)C1C(O[C@@H]2OC(COS(=O)(=O)O)C(NC(=O)c3ccccc3)[C@H](OS(=O)(=O)O)[C@H]2OS(=O)(=O)O)OC2C[C@@H](NC(=O)c3ccccc3)[C@@H](OC3C(NC(=O)c4ccccc4)C[C@@H](NC(=O)c4ccccc4)[C@H](OS(=O)(=O)O)[C@H]3OS(=O)(=O)O)OC2C1OS(=O)(=O)O` (stereo not given in full), the red/green cell ratio (normalised) is 1 (inactive). The compound further gave a normalised cell number under setting [1] of 1.06. The normalised cell number under setting [2] came out at 1.06.

For `O=C(NCC1O[C@@H](OC2C(NC(=O)OCc3ccccc3)C[C@@H](NC(=O)OCc3ccccc3)[C@H](OC3OC(COS(=O)(=O)O)[C@@H](OS(=O)(=O)O)[C@H](NC(=O)OCc4ccccc4)[C@H]3OS(=O)(=O)O)[C@H]2OS(=O)(=O)O)[C@H](OS(=O)(=O)O)[C@@H](OS(=O)(=O)O)C1OS(=O)(=O)O)OCc1ccccc1` (stereo not given in full), the red/green cell ratio (normalised) was 1.03 (inactive). The compound further registered a normalised cell number under setting [1] of 0.88. Besides, the normalised cell number under setting [2] was 0.91.

On to `CC(C)(C)OC(=O)NCCCC(NC(=O)C(Cc1ccccc1)NC(=O)OC(C)(C)C)C(=O)O` (stereo not given), for which the red/green cell ratio (normalised) is 0.88 (inactive). The compound further showed a normalised cell number under setting [1] of 1.24. The same compound displayed a normalised cell number under setting [2] of 1.1.

Take `OC[C@H]1O[C@H](Oc2cc(O)cc(/C=C/c3ccc(O)cc3)c2)[C@H](O)[C@@H](O)[C@@H]1O`: the red/green cell ratio (normalised) was 0.79 (inactive). Besides, the normalised cell number under setting [1] was found to be 1.3. The compound further came in with a normalised cell number under setting [2] of 1.03.

In the case of `COC(=O)C[C@@H]1C2(C)C(=O)C3CC4(OC3(O)C1(C)C)C1=CC(=O)O[C@@H](c3ccoc3)[C@]1(C)CCC42` (stereo not given in full), the red/green cell ratio (normalised) was 1.06 (inactive). The normalised cell number under setting [1] worked out at 0.91. In addition, the normalised cell number under setting [2] came out at 0.96.

In the case of `CC(=O)OCC1O[C@H](Sc2ccc(C)cc2)[C@@H]2[C@@H](OC(=O)N2C(C)=O)C1OC(C)=O` (stereo not given in full), the red/green cell ratio (normalised) is 0.77 (inactive). The normalised cell number under setting [1] came to 1.36. Under setting [2], this compound gave a normalised cell number of 1.05.

On to `C[C@@H](O)[C@H]1C(=O)N2C(C(=O)O)=C(SC3CN[C@H](C(=O)N(C)C)C3)[C@H](C)[C@H]12` (stereo not given in full), for which the red/green cell ratio (normalised) was 1.01 (inactive). Under setting [1], the normalised cell number is 0.98. This compound also came in with a normalised cell number under setting [2] of 0.99.

Take `O=c1cc(-c2ccccc2)oc2cc(O[C@@H]3O[C@H](CO)[C@@H](O)[C@H](O)[C@H]3O)c(O)c(O)c12`: the red/green cell ratio (normalised) is 0.89 (inactive). The compound also came in with a normalised cell number under setting [1] of 1.13. Further, the normalised cell number under setting [2] was determined as 1.

Turning to `CCCc1oc(=O)cc(OC)c1CO`, the red/green cell ratio (normalised) is 0.86 (inactive). The compound also yielded a normalised cell number under setting [1] of 1.2. The normalised cell number under setting [2] is 1.03.

In the case of `Oc1ccc2c(c1)OCC1(O)Cc3cc(O)c(O)cc3C21` (stereo not given), the red/green cell ratio (normalised) was 1.17 (inactive). This compound also had a normalised cell number under setting [1] of 1.12. In addition, the normalised cell number under setting [2] turned out to be 1.31.

Turning to `CC(=O)NC1[C@@H](O)C2OC(c3ccccc3)OCC2O[C@H]1Sc1ccccc1` (stereo not given in full), the red/green cell ratio (normalised) is 1.03 (inactive). The compound also returned a normalised cell number under setting [1] of 1.06. In addition, under setting [2], the normalised cell number is 1.09.

As to `COc1c(N2CC[C@@H](CN)C2)c(F)cc2c(=O)c(C(=O)O)cn(CCCCN3C(=O)c4ccccc4C3=O)c12`, the red/green cell ratio (normalised) is 1 (inactive). Besides, under setting [1], the normalised cell number was 1.09. Moreover, the normalised cell number under setting [2] stood at 1.09.

As for `O=C(O)c1c(Cl)nc(Cl)c2ccccc12`, the red/green cell ratio (normalised) was 1.02 (inactive). The compound further showed a normalised cell number under setting [1] of 0.97. Also, the normalised cell number under setting [2] is 0.99.

Regarding `CCCCCCCCCCCCCc1ccco1`, the red/green cell ratio (normalised) was 1.13 (inactive). Besides, the normalised cell number under setting [1] came out at 0.74. Besides, the normalised cell number under setting [2] was 0.83.

Take `CO[C@H]1C[C@H](O[C@H]2[C@H](C)[C@@H](O[C@@H]3O[C@H](C)C[C@H](N(C)C)[C@H]3O)[C@@H](C)C[C@]3(CO3)C(=O)[C@H](C)[C@@H](O)[C@@H](C)[C@@H](C)OC(=O)[C@@H]2C)O[C@@H](C)[C@@H]1O`: the red/green cell ratio (normalised) was 0.92 (inactive). For the same compound, the normalised cell number under setting [1] was determined as 1.06. The normalised cell number under setting [2] worked out at 0.97.

Consider `CC(C)/C(O)=C1/C(=O)O[C@@H](c2ccoc2)[C@]2(C)C(O)[C@@H](O)[C@@]34OC5(C)OC67CC(C)(C(O)[C@]6(O)[C@@H](O)[C@]3(O5)C12)[C@H](CC(=O)O)C74C` (stereo not given in full), for which the red/green cell ratio (normalised) was 1.06 (inactive). Further, the normalised cell number under setting [1] turned out to be 1. The same compound gave a normalised cell number under setting [2] of 1.06.

In the case of `CO[C@H]1/C=C/C[C@@H](C)OC(=O)c2c(O)cc(O)cc2CC(=O)CCC1`, the red/green cell ratio (normalised) is 1.01 (inactive). Under setting [1], the normalised cell number stood at 0.98. Under setting [2], this compound yielded a normalised cell number of 0.98.

Turning to `CC1(C)C(=O)C=C[C@@]2(C)C1C=C[C@]1(C)C2CC[C@@]2(C)[C@H](c3ccoc3)OC(=O)[C@H]3O[C@]321` (stereo not given in full), the red/green cell ratio (normalised) is 1.3 (inactive). The normalised cell number under setting [1] came out at 0.56. Further, under setting [2], the normalised cell number came to 0.73.

`C=C(C)[C@@H]1CC[C@]2(CO)CC[C@]3(C)[C@H](CCC4[C@@]5(C)CC[C@H](O)C(C)(C)C5CC[C@]43C)C12` (stereo not given in full): the red/green cell ratio (normalised) was 0.84 (inactive). In addition, under setting [1], the normalised cell number was determined as 1.09. The same compound yielded a normalised cell number under setting [2] of 0.91.

Take `COc1c(F)c(F)cc2c(=S)c(C(=O)O)cn(C3CC3)c12`: the red/green cell ratio (normalised) was 0.91 (inactive). Under setting [1], the normalised cell number turned out to be 1.14. Moreover, under setting [2], the normalised cell number worked out at 1.04.

With `CC(=O)O[C@H]1C[C@@H](OC(C)=O)C(C)(C)C2C[C@@H](OC(C)=O)[C@]3(C)C(CC[C@@]4(C)[C@H](c5ccoc5)OC(=O)[C@H]5O[C@]543)[C@]21C` (stereo not given in full), the red/green cell ratio (normalised) is 1.1 (inactive). The same compound yielded a normalised cell number under setting [1] of 0.93. Moreover, under setting [2], the normalised cell number turned out to be 1.02.
